In PMC8769072, “Proteome‐scale mapping of binding sites in the unstructured regions of the human proteome” (Molecular Systems Biology, 2022):

The binders below were run against YES1 90-152, P07947.
YES1 90-152, P07947, sequence (P07947 90-152): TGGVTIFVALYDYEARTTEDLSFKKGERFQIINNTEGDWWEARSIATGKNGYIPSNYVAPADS

Selected by phage display, active:
LPPPPPPDRPYSVGAE [CBL, P22681] confidence 4
TLTDLPLLPGVPMAGD [LRRC46, Q96FV0] confidence 2
ELPLLPPPPSLPTIGA [SETD5, Q9C0A6] confidence 3
PQKEGERALPSIPKLA [PTK2, Q05397] confidence 3
LPLPPLPGAGIPPPPP [FMN2, Q9NZ56] confidence 2
LQRTLPSVPPDTKLSK [TCF24, Q7RTU0] confidence 2
TFRWTSLTRELPPPPP [KMT2B, Q9UMN6] confidence 2
SERELPQPPPLLSPQN [SAMD11, Q96NU1] confidence 4
AAPTLGHRTLPLLPSL [PRRT4, C9JH25] confidence 2
PTPSSPLPSVPVSVPA [PLEKHN1, Q494U1] confidence 3
NLEVKSLRALPATPAL [PDE4DIP, Q5VU43] confidence 2
QPAVFPPSFRELPPPP [IFT52, Q9Y366] confidence 4
TAGPGRPLPQRPMPDQ [ZFHX2, Q9C0A1] confidence 2
TVELEEKRFRTLPLVP [ELL3, Q9HB65] confidence 3
KDRPLPPAPLSPAPGP [MAP1A, P78559] confidence 3
QPLPPAPTSVPPAAFP [PER1, O15534] confidence 2
LPSAESLSRRPLPALP [EFS, O43281] confidence 3
SRALPATPQLPSRSGV [WIPF1, O43516] confidence 3
TKTPPRDLPTIPGVTS [EIF4EBP1, Q13541] confidence 3
LPSLPLEPSLLSGVVQ [LRP10, Q7Z4F1] confidence 2
FAGLPLPLPPTSQGLS [PROSER1, Q86XN7] confidence 3
PGRGLPQLPSSAYSVD [ST5, P78524] confidence 4
PLPPPPPLPKIQPLEP [ZBTB21, Q9ULJ3] confidence 2
DKTSSIQSRPLPSPPK [BCAR1, P56945] confidence 2
QQQQQQLPALPPTPQQ [R3HDM2, Q9Y2K5] confidence 2
TSTLPPLPLPPLLPGD [CDK12, Q9NYV4] confidence 3
APTLPLPPPPGFPPLP [SETD1B, Q9UPS6] confidence 3
AAVGVSKPLPSVPPSI [MADD, Q8WXG6] confidence 2
RLSLEGLPSLPSMHEY [IRS2, Q9Y4H2] confidence 3
NQQKALPPPPASIPPP [FMN1, Q68DA7] confidence 2
QLGDLPPKPQLSDLPP [ASAP1, Q9ULH1] confidence 2
IQSIPLPPTTHTRLPA [TSHZ1, Q6ZSZ6] confidence 2

These binders were tested against ZMYND11 480-602, Q15326.
ZMYND11 480-602, Q15326, sequence (Q15326 480-602): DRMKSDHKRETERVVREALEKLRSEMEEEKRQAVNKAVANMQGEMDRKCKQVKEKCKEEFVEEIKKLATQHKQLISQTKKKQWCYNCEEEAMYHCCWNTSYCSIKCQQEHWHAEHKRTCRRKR

Selected by phage display, active:
QGSGPGEVLPPLLQLE [AATK, Q6ZMQ8] confidence 2
QMPRLVAEESNRGSTT [MORC4, Q8TE76] confidence 3
EEETKEMPKLQAELAD [ZBTB38, Q8NAP3] confidence 4
SLQNPPVLIAQPDHSY [SEC16A, O15027] confidence 2
PPMPQLTPQIPLTGFV [ABI1, Q8IZP0] confidence 2
NESENSRSMPKLEIFE [ZNF165, P49910] confidence 3
EPEYPREPPRLEPQPY [UBN2, Q6ZU65] confidence 2
MPQLDAAGDRLELRSE [C2orf81, A6NN90] confidence 2
TPPVQGLEPPVLEAME [I3L1I5] confidence 4
FERENEGMPSLIAESN [ARID4A, P29374] confidence 2
SELKTMPNLQPISALP confidence 4
ENPPSYYSIFNYGRTP [TMEM171, Q8WVE6] confidence 3
SPPTLAPATASPPTTA [MLXIPL, Q9NP71] confidence 2
HSTGEQPPQLSLATRV [LPIN1, Q14693] confidence 3
LISDLDEGPPVLTPVE [ZHX1, Q9UKY1] confidence 4
ELEMPVLKSSLALGLE [PPP1R35, Q8TAP8] confidence 4
QQTPPKLTAYLPAMSE [PDPK1, O15530] confidence 2
DSINPPALVHVHMQGQ [ZSCAN4, Q8NAM6] confidence 3
SMHRDGPPLLENAHSS [SOS1, Q07889] confidence 2
VPVLEPQLPGSVFDPI [BRD4, O60885] confidence 2
MPELERSQYPMEWGKT [SGMS1, Q86VZ5] confidence 2
GMLEMPDLRDGSNVIV [DSG1, Q02413] confidence 3
VDFDPSTPPKLMPFSN [LZTS1, Q9Y250] confidence 2
DMPELFPSKTAHVTDQ [ETAA1, Q9NY74] confidence 2
DSRDQMPVLEKAIDLP confidence 2
EQALPPHLEPAWPQGL [HOMEZ, Q8IX15] confidence 4
SAISEVTQPPSYEDAV [MYOCD, Q8IZQ8] confidence 3
MPNLARMPSTTAISSN [SLAIN1, Q8ND83] confidence 2
QLLMPTLESETEAAVP [PPRC1, Q5VV67] confidence 4
EGIPVLEAQNGKLEVV [ATAD2B, Q9ULI0] confidence 2
